Screens from PubChem.
VACV Venus inh: inhibitors of vaccinia virus (Venus reporter); 330,000 tested, 0.46% active; Potency, µM (highest dose often 36.5 µM), inactives show at the highest dose activity change, negative = inhibition, most hits filed as inhibitors; Vaccinia virus Venus reporter expression, fluorescence; calls by dose curve; tested in A549 cells; further: nearly all actives have a fitted effect of over 30% in size
Vaccinia mCherry: vaccinia inhibition (mCherry reporter); Vaccinia virus mCherry reporter infection, fluorescence; Potency, µM (top dose mostly 36.5 µM), without a hit: at the highest dose activity change, negative = inhibition, usual class: inhibitors; 310,000 tested, 0.63% active; AID 720579; calls by dose curve; tested in A549 cells; further: nearly all actives have a fitted effect of over 35% in size
Lassa entry inh: Lassa virus entry inhibition. Lassa virus pseudotype entry inhibition, cell reporter. Potency, µM (top dose mostly 37.9 µM), inactives show top-dose activity change, negative = inhibition, usual class: inhibitors. 300,000 tested, 1.2% active. AID 540256; calls by dose curve; tested in HEK293 cells; further: nearly all actives have a fitted effect of over 50% in size
MARV entry inh: blocks Marburg virus binding to or entry into cells; Marburg virus pseudotyped entry inhibition, cell reporter; Potency, µM (titrated, usually from 37.8 µM), without a hit: top-dose activity change, negative = inhibition, hits mostly inhibitors; 300,000 tested, 1.8% active; calls by dose curve; tested in HEK293 cells
HCV inhibitor: blocks hepatitis C virus; 340,000 tested, 3.4% active; Huh7.5.1 HCVcc-Cre infection, luciferase reporter, 44 h; Potency, µM (top dose mostly 41.8 µM), for inactives: at the top dose activity change, negative = inhibition, actives largely listed as inhibitors; active means well fitted inhibition curve with a large enough effect; inconclusive means small, poorly fitted or top-dose-only effect, or another doubt; inactive means no such curve, though single readings can be large or run the other way
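Reporter virus HCVcc-Cre (~0.5 moi) infects cells exposed to compound; seeding density 1,000 cells/well with 4 h settling beforehand. Luminescence, 15 sec read, taken 44 h post-infection following a 15 min RT substrate incubation.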
FMDV antiviral: antivirals against foot and mouth disease virus; Potency, µM (titrated, usually from 57.9 µM), for the others: at the highest dose activity change, negative = inhibition, actives largely listed as inhibitors; AID 1159524; FMDV antiviral cell-based qHTS; 410,000 tested, 1.2% active; calls by dose curve; tested in HEK293T cells; further: read-out not given here; nearly all actives have a fitted effect of over 45% in size
* hit, by the source's call; ! = a repeat was not active; [ ] = remark or other dose. This is a sample that favours compounds with a hit; in the whole collection about 5.3% have one here. On the % scale 0 is the no-effect control and ±100 the full control effect; potency means the concentration at half of the fitted maximal effect.

For O=C(C1=C[C@H](c2ccc3c(c2)OCO3)C[C@H](OCc2ccc(CO)cc2)O1)N1CCN(Cc2ccc3c(c2)OCO3)CC1 the results were VACV Venus inh inconclusive, Vaccinia mCherry inconclusive, HCV inhibitor 35µM* and FMDV antiviral inconclusive.
`c1ccc(-c2nc(NC3CC3)nc(-n3ccnc3)n2)cc1` gave Lassa entry inh -1%, MARV entry inh -2%, HCV inhibitor 2.5µM* and FMDV antiviral -13%.
Screening Cn1nc(-c2ccc(C(=O)Nc3cccnc3)cc2)c2ccccc2c1=O returned VACV Venus inh -14%, Vaccinia mCherry -16%, Lassa entry inh -16%, MARV entry inh -11%, HCV inhibitor -6% and FMDV antiviral inconclusive.
`O=C(COc1ccccc1C(=O)Nc1ccccc1)Nc1ccccc1-c1ccccc1` gave VACV Venus inh -23% and Vaccinia mCherry -28%.
For CC(=O)c1ccc(N/N=C(/C(N)=O)C2=NC(C)(C)Cc3ccccc32)cc1 the results were VACV Venus inh inconclusive, Vaccinia mCherry inconclusive, Lassa entry inh 2.9µM*, MARV entry inh 3.3µM*, HCV inhibitor inconclusive and FMDV antiviral 0%.
O=C(Nc1cccc(-c2cccc(F)c2)c1)C1CCN(C2CCOCC2)CC1 was read as HCV inhibitor 13µM* and FMDV antiviral -14%.
For CNc1ccc(Br)cc(C(=O)/C=C/c2cccc(OC)c2OC)c1=O the results were Lassa entry inh -21%, MARV entry inh 11%, HCV inhibitor inconclusive and FMDV antiviral 1%.
`Cc1cc(S(=O)(=O)Nc2ccc(C(=O)NCC3(N4CCCCC4)CCCCC3)cc2)ccc1F` gave VACV Venus inh -5%, Vaccinia mCherry -14%, Lassa entry inh inconclusive, MARV entry inh 11µM*, HCV inhibitor -20% and FMDV antiviral -23%.
Cc1cccc(NC(c2ccccc2F)c2ccc3ccc(C)nc3c2O)n1 (centres undefined) was read as VACV Venus inh -25%, Vaccinia mCherry inconclusive, Lassa entry inh 15%[46.1 µM] and FMDV antiviral -18%.
COc1ccc(NC(=O)/C(C#N)=C/c2c(C)nn(-c3ccc(F)cc3)c2Cl)cc1OC was read as Lassa entry inh inconclusive, MARV entry inh inconclusive, HCV inhibitor -4% and FMDV antiviral 22µM*.
For CCCOc1nc(N)c(C#N)c(-c2ccccc2F)c1C#N the results were VACV Venus inh -22%, Vaccinia mCherry -25%, Lassa entry inh inconclusive, MARV entry inh -8%, HCV inhibitor 35µM* and FMDV antiviral -6%.
Screening O=C(CCl)N1N=C(c2ccco2)CC1c1ccco1 (centres undefined) returned VACV Venus inh -27%, Vaccinia mCherry inconclusive, Lassa entry inh inconclusive, MARV entry inh inconclusive, HCV inhibitor 11µM* and FMDV antiviral -24%.
For COc1ccc2nc(C)[nH]c(=O)c2c1 the results were VACV Venus inh -4%, Vaccinia mCherry -28%[1.46 µM], Lassa entry inh 7%, MARV entry inh -2%, HCV inhibitor -5% and FMDV antiviral -12%.
`Cc1cc(NC(=O)c2ccc3c(c2)N(Cc2cccc(Cl)c2)C(=O)c2ccccc2S3(=O)=O)ccc1Br` gave VACV Venus inh -8%, Vaccinia mCherry -11%, Lassa entry inh 6%[46.1 µM], MARV entry inh inconclusive and FMDV antiviral -1%.
Screening Cc1onc(-c2ccccc2)c1C(=O)N/N=C/c1c[nH]c2ccccc12 returned VACV Venus inh -17%, Vaccinia mCherry -40%, Lassa entry inh 10µM*, MARV entry inh 3%[46.1 µM], HCV inhibitor inconclusive and FMDV antiviral inconclusive.
CCOc1ccc(CCNC(=O)c2cccc(-n3c(C)nc4cccnc43)c2)cc1 was read as VACV Venus inh -20%, Vaccinia mCherry inactive, Lassa entry inh -11%[46.1 µM] and FMDV antiviral 0%.
Cc1ccc2c(c1)C(N1CCN(C)CC1)=Nc1cccnc1N2 was read as Lassa entry inh 8% and MARV entry inh 11µM*!.
Cc1noc(C)c1C(=O)N1CCC2(CCCN(C(c3ccccc3)c3ccccc3)C2)CC1 was read as FMDV antiviral -24%.
Screening CCCCC[C@]12Cc3cc(OC)c(OC)cc3[C@H](O1)c1c(cc(C)n(-c3ccccc3)c1=O)O2 returned MARV entry inh 31%[14.2 µM].
`Cc1ccc2c(c1)/C(=C/c1ccccc1F)C(=O)N2` gave VACV Venus inh -29%, Vaccinia mCherry -14%, HCV inhibitor inconclusive and FMDV antiviral -14%.
For O=C(/C=C1\NC2(CCCC2)Cc2ccccc21)N1CCOCC1 the results were VACV Venus inh -18%, Lassa entry inh -14%, MARV entry inh -10%, HCV inhibitor inconclusive and FMDV antiviral inconclusive.
Screening Cc1nn(C)cc1CN1CCCC(C(=O)c2ccc(-c3ccccc3)cc2)C1 (centres undefined) returned VACV Venus inh -22%, Vaccinia mCherry -3%, Lassa entry inh inconclusive, MARV entry inh inconclusive, HCV inhibitor 4.5µM* and FMDV antiviral inconclusive.
c1ccc(-c2cn3nc4c(nc3n2)CCCC4)cc1 was read as VACV Venus inh -10%, Vaccinia mCherry -10%, Lassa entry inh 1.1µM*, MARV entry inh 1µM*, HCV inhibitor -7% and FMDV antiviral 5.6µM*.
CN1CCN(S(=O)(=O)c2ccc(Sc3nnnn3-c3ccccc3)c([N+](=O)[O-])c2)CC1 was read as VACV Venus inh -5%, Vaccinia mCherry -13%, Lassa entry inh 15%, MARV entry inh inconclusive, HCV inhibitor 13% and FMDV antiviral 20µM*.
`COc1ccc(-n2cc(C(=O)OCc3ccc(Cl)cc3)c3ccccc3c2=O)cc1` gave VACV Venus inh -16%, Vaccinia mCherry -24%, Lassa entry inh -20%[46.1 µM] and FMDV antiviral -23%.
`O=C(Nc1ccc(CN2CCOCC2)cc1)c1ccc(Br)o1` gave HCV inhibitor 12% and FMDV antiviral 33%.
`Cc1ccc(Cl)cc1-n1ncc2c(Nc3ccc4c(c3)OCCO4)ncnc21` gave VACV Venus inh -19%, Vaccinia mCherry -18%, Lassa entry inh inconclusive and FMDV antiviral inconclusive.
`COc1cc(OC)cc(C(=O)NCCC(c2ccccc2)c2ccccc2)c1` gave HCV inhibitor 14µM* and FMDV antiviral -12%.
Screening CSc1ccc(Cn2c(C)c(C(=O)NCc3ccc(C(C)C)cc3)sc2=O)cc1 returned VACV Venus inh -9%, Vaccinia mCherry inactive and FMDV antiviral -30%.
O=c1c(-c2cccs2)nc2cnc(N3CCOCC3)nc2n1-c1ccccc1 was read as FMDV antiviral -17%.
For O=C(NN1C(=O)NC2(CCCCC2)C1=O)c1ccc(-c2ccc(Cl)cc2)o1 the results were VACV Venus inh inconclusive, Vaccinia mCherry -22%, Lassa entry inh -8%, MARV entry inh 13%, HCV inhibitor 11µM* and FMDV antiviral inconclusive.
